Reference: PubChem BioAssay AID652104 (National Center for Advancing Translational Sciences (NCATS), 2013)
Screen size: about 410,000 compounds; about 7,200 (1.8%) were called active. Another 7% or so got no clear call; they are omitted. The sample holds actives, similar compounds and a random draw of the others, so the mix is not that of the screen. The call rests on the fitted dose curve; in most records, active means well fitted activation curve with a large enough effect; inconclusive means small, poorly fitted or top-dose-only effect, or another doubt; inactive means no such curve, though single readings can be large or run the other way.

experiment: qHTS of TDP-43 Inhibitors; conditions: TDP-43 expressing yeast growth rescue, BacTiter-Glo, 24 h; series mostly up to 46.1 µM; growth rescue (activation): at the top concentration; further: nearly all actives have a fitted effect of over 50% in size; on growth rescue (activation): % of control where 0% means no effect
How it was run: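 Yeast expressing TDP-43 (pregrown in raffinose, seeded at OD600=0.02 in galactose medium) exposed to compounds 24 hr at 30 deg C. Growth read by BacTiter-Glo luminescence; rescue of toxicity appears as increased signal.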
Potency means the concentration at half of the fitted maximal effect.

Growth rescue (activation), inactive:
COc1cc(CN(CC2CCCO2)C(=O)c2ccccc2F)cc(OC)c1OC (stereo not drawn) 6.37%
CC(=O)c1ccc(NC(=O)CCc2nc(-c3ccc(C)cc3)no2)cc1 14.4%
COCCNC(=O)c1ccc(S(=O)(=O)c2ccc(Cl)cc2)c(NC(C)=O)c1 2.43%
COc1ccc(CNC(=O)C2=Cc3cccc(OC)c3OC2)cc1OC 0% [at 9.22 µM]
Cc1c(CNC(C)c2ccccc2)c(C(=O)O)c(C)n1Cc1c(F)cccc1Cl (stereo not drawn) -5.06%
COc1ccccc1CN(C)C(=O)c1cc2ccccc2o1 20.2%
COc1ccc(C)cc1S(=O)(=O)Nc1cccc(Cl)c1Cl 13%
CCCCN(C)CCCNC(=O)CN1N=C(c2ccc(OC)cc2)CCC1=O -1.21%
CCCCS(=O)(=O)c1oc(-c2cccs2)nc1S(=O)(=O)c1ccccc1 9.11%
Cc1cccc(C(CC(=O)NCC2(c3ccccc3)CCCC2)c2ccccc2)c1O (stereo not drawn) 1.56%
Cc1ccccc1OCc1ccc(-c2nc(C#N)c(N3CCCCC3)o2)o1 0.64%
C[n+]1ccc(/C=C/c2c[nH]c3ccccc23)cc1 -10.3%
Cc1ccc2nc(N3CCN(c4cccc(Cl)c4)CC3)c3nnnn3c2c1 1.49%
COC(=O)c1c(NC(=O)C(C)Oc2ccc(Cl)c(C)c2)sc(C)c1C (stereo not drawn) 16.4%
C=CCNc1nc(C)nc(OC)n1 9.35%
COc1ccccc1N1CCN(C2C(=O)c3ccccc3N2C(C)=O)CC1 (stereo not drawn) 25.8%
C=C(Br)Cn1c(CCCC)nc2ccccc21 7.28%
O=C(COc1ccccc1)Nc1nonc1NC(=O)COc1ccccc1 -3.33%
S=C(Nc1cccc(Br)c1)N1CCn2cccc2C1c1cccnc1 (stereo not drawn) 14.8%
COc1ccc(CCNC(=O)c2cc(=O)c3c(C)cc(C)cc3o2)cc1OC 1.87%
CCOC(=O)C1CCN(c2ncnc3c2c(-c2ccccc2)cn3-c2ccc(C)cc2)CC1 -8.43%
CCC(C(=O)Nc1cccc(-c2nc3cccnc3s2)c1C)c1ccccc1 (stereo not drawn) -2.05%
COc1ccc(Cn2cc(CN3CCS(=O)(=O)N(Cc4ccc(-c5cccc(Cl)c5)cc4)C(C)C3=O)nn2)cc1 (stereo not drawn) 17.6%
CCOC(=O)CNc1nc(Cl)nc(Nc2ccccc2)n1 -4.82%
Cc1ccccc1CNC(=O)CCCn1nc(C)c2sc3ccccc3c2c1=O 2.7%
Cc1ccccc1CNC(=O)c1ccc(NC(=O)N2CCCCc3ccccc32)cc1 4.84%
COc1ccc(NC(=O)c2cc([N+](=O)[O-])ccc2NC(=O)CNC2CCCCC2C)c(OC)c1 (stereo not drawn) -12.7%
COc1ccc(CNC(=O)c2ccc3oc(C(C)C)nc3c2)cc1 0%
Cc1ccc(C(=O)COC(=O)C(Cc2c[nH]c3ccccc23)NC(=O)c2ccc(Br)cc2)cc1 (stereo not drawn) -2.77%
CC1CCc2noc(NC(=O)c3ccc([N+](=O)[O-])cc3)c2C1 (stereo not drawn) 6.42%
O=C(CCOc1ccccc1)N(Cc1cccnc1)c1nc2ccc(Cl)cc2s1 20.1%
N/C(=N\OC(=O)N1c2ccccc2Sc2ccccc21)c1ccc(Br)cc1 8.92%
Cc1ccc(-c2nc(COC(=O)c3c(C)noc3C)cs2)cc1 1.65%
CCOc1ccc(NC(=O)CSc2c3c(nc4ccccc24)CCCC3)cc1 16.7%
COc1ccc(C2CC(=O)NC(=O)C2)cc1 -20.9%
COc1ccccc1CNC(=O)NCc1noc2ccc(C)cc12 6.73%
Cc1ccc(-n2c(SCC(=O)Nc3cccc(F)c3)nc3c(oc4ccccc43)c2=O)cc1C 6.78%
Cc1ccc2cccc(NC(=O)c3cccc4ccccc34)c2n1 27.2%
COc1ccc(NC(=O)C2Cc3c(-c4cccc(NC(C)=O)c4)ccnc3O2)cc1OC (stereo not drawn) 10.1%
Cc1nn(C(C)C(=O)NCCc2ccccc2)c(=O)c2c1sc1ccccc12 (stereo not drawn) 7.28%
COc1ccc(OC)c(CNC(=O)Cn2nc(C)c3c(C)n(-c4ccccc4)nc3c2=O)c1 5.84%
COc1cc(NC(=O)c2noc3c2CSc2ccccc2-3)cc(OC)c1OC -10.4%
CC(C)C1CC2=C(C(=O)OC(C)(C)O2)C(c2ccc(F)cc2)O1 (stereo not drawn) 19%
COc1cccc(N2CCN(C(=O)CCCCCn3c(=O)[nH]c4ccccc4c3=O)CC2)c1 13%
O=C(Cc1ccc([N+](=O)[O-])cc1)NCCS(=O)(=O)N1CCN(c2ccccc2)CC1 10.9%
Cc1cccc(C2CC(=O)Oc3c2c(=O)n(C)c2ccccc32)c1 (stereo not drawn) -9.05%
Cc1ccc(N2CCN(c3ccc([N+](=O)[O-])cn3)CC2)c(C)c1 16.3%
Cc1ccc(-c2cc(C(=O)Oc3ccccc3Cl)no2)cc1C 10.3%
COc1cc(C(=O)N2CCC(c3ccncc3)CC2)cc(OC)c1OC -21.7% [at 9.22 µM]
O=C(O)c1ccc(NS(=O)(=O)c2cccc3nsnc23)cc1 -12.3%
Cc1ccc(-n2ncc3c(=O)n(Cc4cccc(C(F)(F)F)c4)cnc32)cc1C 22.9%
COc1ccc(CNC(=O)COCc2cc(-c3cccs3)on2)cc1OC 4.8%
Cc1ccc(Cl)cc1N1CCN(S(=O)(=O)c2cc3[nH]c(=O)c(=O)[nH]c3cc2C)CC1 4.73%
O=C1CC(c2cccc(Cl)c2)CC(O)=C1C=Nc1ccccc1 (stereo not drawn) -2.18%
Cc1ccccc1CNC(=O)CSc1nnc(C)c2c(C)n(-c3ccccc3)nc12 -0.0928%
CC1=C(c2ccc(C)c(C)c2)S(=O)(=O)NC1=NCc1ccccc1Cl -4.02%
O=C(Oc1ccc(F)cc1)N1CCOCC1 -18.8%
CCS(=O)(=O)N1CCc2cc(C(=O)NCc3ccc(C)cc3)ccc21 20.1%
COc1cc([N+](=O)[O-])ccc1NC(=S)N1CCN(c2ccccn2)CC1 -14.3%
CCOc1ccc(Nc2ncnc3scc(-c4ccc(OC)cc4)c23)cc1 -16.3%
CCCn1c2ccccc2c2cnn(CC(=O)NCCCOC(C)C)c(=O)c21 15.2%
O=S(=O)(c1ccc2nc(N3CCN(c4cccc(Cl)c4)CC3)ccc2c1)N1CCCCC1 4.2%
COc1cn(CC(=O)Nc2cccc(C)c2C)c(CN2CCCCC2)cc1=O 8.28%
CCN(CC)S(=O)(=O)c1ccc2c(c1)c(=O)c(C(=O)N1CCN(c3cccc(Cl)c3)CC1)cn2C 15.9%
CCOC(=O)c1ccc(NC(=O)CC2C(=O)N(c3ccccc3)C(=O)N2Cc2cccs2)cc1 (stereo not drawn) 11.2%
CC1Cc2nc(SCC(=O)Nc3ccccc3F)n(C)c(=O)c2S1 (stereo not drawn) 25.8%
CN=C(c1ccccc1)c1c(C)cccc1C 18%
Nc1c(Cl)cc(-c2csc(N3CCCC3c3nc4cc(Cl)c(Cl)cc4n3CCOCCO)n2)cc1Cl (stereo not drawn) 0%
CCCCOc1ccc(CN2C(=O)C(=O)c3cc(Br)cc(C)c32)cc1OC -8.61%
CC(C)(C)OC(=O)N1CCC(c2c(C(=O)N3CCc4ccccc4C3)cnn2-c2ccc(F)cc2)CC1 3.82%
CC(C)(C)c1ccc(S(=O)(=O)NC(=O)C2(C)CCN2C(=O)CC2CC2)cc1 (stereo not drawn) 12.9%
CC(C)CC(=O)NCC(c1ccc2c(c1)OCO2)N1CCN(c2ccc(F)cc2)CC1 (stereo not drawn) -8.52%
CCc1noc(C)c1C(=O)N1CCCSC1=Nc1ccccc1OC 13.6%
Cc1ccc(C(=O)Nc2c(C(=O)NC(C)(C)C)oc3ccccc23)cc1 14.8%
O=C(Nc1ccc2oc(-c3ccc(O)c(Br)c3)nc2c1)c1cc2ccccc2o1 -9.23%
CCCCCn1c(=O)[nH]c2cc(C(=O)NCCN(C)CCCC)ccc2c1=O 20.9%
CCN(CCCNC(=O)c1c(C)oc2ncn(CC(C)C)c(=O)c12)Cc1ccccc1 13.1%
COc1cc(Br)c(-c2sc(Nc3ccccc3)n[n+]2-c2ccccc2)cc1OC 6.16%
CCN(CC)S(=O)(=O)c1ccc2nc(CSc3nnnn3-c3ccc(O)cc3)[nH]c2c1 -14.7%

Potency, active:
Cc1onc(-c2ccccc2)c1C(=O)N1CCN(S(=O)(=O)c2ccccc2C(F)(F)F)CC1 15.8 µM
Cc1ccc2c(N)c(C(=O)c3ccccc3)sc2n1 14.1 µM
CCCCC(=O)Nc1ccccc1N1CCN(c2ccc(F)cc2)CC1 22.4 µM
CN(CCOc1ccccc1)C(=O)c1cc(-c2ccco2)nc2ccccc12 35.5 µM
Cc1ccccc1C(=O)OC1OC(=O)C(Cl)=C1Nc1ccccc1 (stereo not drawn) 22.4 µM
Cc1cc(O)cc(O)c1C(=O)Cc1cnn(-c2ccccc2)c1 8.91 µM
COCCNc1ncnc2c1c(-c1ccccc1)cn2-c1ccc(C)c(Cl)c1 12.6 µM
COCCCNc1ccn2nc(-c3ccc(CC(C)C)cc3)cc2n1 17.8 µM
COCCNc1cc(-c2ccccc2)nc2cc(-c3cccc(F)c3)nn12 3.16 µM
COc1ccc(Nc2cc(Sc3ccc(OC)cc3)ncn2)cc1 22.4 µM
Cc1nc2ccc(C(=O)N3CCN(c4ccccc4)CC3)cc2s1 14.1 µM
Cc1cccc(Nc2nc(-c3ccccc3)cs2)n1 14.1 µM
CCCc1ccc(OCC(=O)NNC(=S)NC(=O)c2ccco2)cc1 3.98 µM
Cc1cc(OC(=O)c2ccc(OC(C)C)cc2)c([N+](=O)[O-])c(=O)[nH]1 22.4 µM
CC(=O)Oc1ccc(-c2nc3c(C)cccc3c(=O)o2)cc1 12.6 µM
COC(=O)c1ccc(NC(=O)C23CC4CC(C2)CC(n2cnc(Cl)n2)(C4)C3)cc1 25.1 µM
COC(=O)c1scc(-c2ccccc2)c1S(=O)(=O)Nc1ccccc1 12.6 µM
Cc1cc(Cl)ccc1OCc1nc(-c2ccncc2)no1 20 µM
COc1ccc2oc(C(=O)NCc3ccco3)c(C)c2c1 12.6 µM
